Data as given in PubChem BioAssay (NCI).
This is part of a sample that, as a whole, favours compounds with a hit. Of some 79,000 tested, about 15% had one in any assay. Unmarked numbers belong to inactive results. Active and inactive are the calls of the source. Rule as the data show it: active = growth inhibition above about 70%; inactive = the rest.

Experiments:
[1] = NCI Yeast Anticancer Drug Screen. Data for the rad50 strain (AID 155);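 also: 0% = growth of vehicle-only cultures of the same strain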; conditions: S. cerevisiae rad50 strain growth inhibition, hits give high values
Outline: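 Growth of the mutant yeast was measured after compound exposure and referenced to vehicle-treated cultures.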

[2] = NCI Yeast Anticancer Drug Screen. Data for the mec2-1 strain (AID 157); conditions: S. cerevisiae mec2-1 strain, hits give high values
Outline: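 mec2-1 yeast strain, carrying an alteration in DNA damage repair or cell cycle control, was exposed to compounds; growth inhibition was measured relative to vehicle-treated controls.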

[3] = NCI Yeast Anticancer Drug Screen. Data for the sgs1 mgt1 strain (AID 161);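 also: 0% = growth of cultures given vehicle only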; conditions: S. cerevisiae sgs1 mgt1 strain, hits give high values
Outline: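 Yeast cells carrying a defined DNA-repair defect were exposed to test compounds. Growth inhibition was measured relative to vehicle-treated controls.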

[4] = NCI Yeast Anticancer Drug Screen. Data for the cln2 rad14 strain (AID 165);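 also: 0% = growth equal to vehicle treated cultures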; conditions: S. cerevisiae cln2 rad14 strain, hits give high values
Outline: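 Yeast carrying cln2 and rad14 alterations (cell cycle control and DNA damage repair) were exposed to compounds. Growth inhibition was measured against vehicle-treated controls.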

[5] = NCI Yeast Anticancer Drug Screen. Data for the bub3 strain (AID 167); conditions: S. cerevisiae bub3 mutant strain, hits give high values
Outline: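 Whole-cell yeast assay. The mutant strain was incubated with compounds, and growth inhibition was determined by comparison with vehicle-treated cells.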

[6] = NCI Yeast Anticancer Drug Screen. Data for the mlh1 rad18 strain (AID 175); conditions: S. cerevisiae mlh1 rad18 strain growth inhibition, hits give high values
Outline: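 Growth inhibition of the yeast strain was measured after compound exposure and expressed relative to vehicle-treated controls. The strain carries defined defects in DNA damage repair.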

[7] = at 5.0 µM (retest, dose inferred, filed as 0.5)
[8] = at 50.0 µM (retest, dose inferred, filed as 5.0)

Compound	growth inhibition [1, 7]	growth inhibition [1, 8]	growth inhibition ([1]; at 50.0 µM)	growth inhibition [2, 7]	growth inhibition [2, 8]	growth inhibition ([2]; at 50.0 µM)	growth inhibition [3, 7]	growth inhibition [3, 8]	growth inhibition ([3]; at 50.0 µM)	growth inhibition [4, 7]	growth inhibition [4, 8]	growth inhibition ([4]; at 50.0 µM)	growth inhibition [5, 7]	growth inhibition [5, 8]	growth inhibition ([5]; at 50.0 µM)	growth inhibition [6, 7]	growth inhibition [6, 8]	growth inhibition ([6]; at 50.0 µM)
NC(=O)NOCC1NC(=O)NC1=O (configuration not stated)	-24%	-4%	-4.95%	-10%	-13%	-13.1%	-16%	-10%	-21.4%	8%	-2%	-11.1%	-3%	-3%	-21.8%	1%	8%	-16.3%
CCn1c2ccccc2c2ccc(C3C(C(=O)OC)=C(C)NC(C)=C3C(=O)OC)cc21	-3%	8%	79.4% (active)	-14%	14%	76% (active)	-2%	9%	80.8% (active)	-14%	26%	83.2% (active)	-6%	15%	85% (active)	1%	8%	85% (active)
OC(CBr)c1cc(-c2ccccc2)nc2ccccc12 (configuration not stated)	-3%	98% (active)	-5.25%	-2%	96% (active)	18.1%	-3%	97% (active)	41.8%	-17%	93% (active)	-24.7%	1%	99% (active)	69.3%	-3%	97% (active)	28.2%
CCOc1ccc2nc(Cl)sc2c1	-17%	67%	82.5% (active)	-7%	91% (active)	89.8% (active)	6%	79% (active)	69.5%	31%	39%	94% (active)	1%	97% (active)	96.3% (active)	-12%	89% (active)	79% (active)
CCC(C1SC(=S)NC1=O)C1SC(=S)NC1=O (configuration not stated)	3%	13%	99.3% (active)	-1%	29%	99.6% (active)	10%	41%	99.4% (active)	-9%	-2%	82.9% (active)	-4%	6%	99.5% (active)	-1%	35%	99% (active)
CCCCCCCCCCCCNC(=O)c1ccc[n+](Cc2ccc(Cl)c(Cl)c2)c1	99% (active)	98% (active)	99% (active)	100% (active)	99% (active)	99% (active)	99% (active)	98% (active)	98.8% (active)	99% (active)	99% (active)	98.2% (active)	98% (active)	98% (active)	97.8% (active)	99% (active)	99% (active)	98.7% (active)
CCc1cccc(C)c1NC(=O)C(=O)CC(=O)c1ccccc1Cl	0%	-1%	72% (active)	-1%	3%	24.7%	-4%	0%	43.8%	-6%	5%	-12.6%	-2%	-2%	24.4%	-8%	0%	31.1%
O=C(O)CCCNc1ncc2c(n1)-c1ccccc1OC2	19%	7%	65.5%	11%	9%	51%	8%	12%	-3.35%	20%	15%	-26%	14%	8%	-22.9%	12%	9%	-9.3%
CC1CCC(C(O)(C(=O)O)C2CCC(C)CC2)CC1 (configuration not stated)	23%	30%	37.9%	26%	39%	19.3%	34%	61%	10.2%	78% (active)	57%	47.6%	25%	-73%	49.1%	15%	23%	49.7%
OCC1CC[N-]CC1.OCC1CC[N-]CC1.[Cl][Pt+2]([Cl])([Cl])[Cl]	24%	99% (active)	98.4% (active)	5%	97% (active)	92.6% (active)	33%	98% (active)	96.8% (active)	15%	98% (active)	92.3% (active)	6%	99% (active)	96.2% (active)	40%	98% (active)	82.5% (active)
C[n+]1c(-c2ccc(/C=N\NC(=O)c3ccc(C(=O)N/N=C/c4ccc(-c5cn6ccsc6[n+]5C)cc4)cc3)cc2)cn2ccsc21	65%	98% (active)	90.6% (active)	81% (active)	98% (active)	86.7% (active)	72% (active)	98% (active)	84.5% (active)	27%	98% (active)	86.7% (active)	86% (active)	98% (active)	83.8% (active)	88% (active)	97% (active)	91.5% (active)
O=CCCCc1cc2c(cc1Br)CCC2	0%	62%	60.9%	14%	62%	70.9% (active)	11%	73% (active)	64.2%	10%	82% (active)	72.2% (active)	23%	92% (active)	77.5% (active)	21%	91% (active)	50.4%
OC(CC(O)(C(F)(F)Cl)C(F)(F)Cl)c1ccccc1 (configuration not stated)	31%	66%	88.1% (active)	10%	62%	90.7% (active)	42%	72% (active)	92.1% (active)	35%	58%	85.8% (active)	37%	69%	88.6% (active)	26%	59%	89.3% (active)
CCOP(=O)(OCC)C(NC(=O)OCC(Cl)(Cl)Cl)n1nnc(C(=O)OC)c1C(=O)OC (configuration not stated)	-7%	79% (active)	-8.8%	-4%	46%	4.15%	-6%	89% (active)	10.6%	-3%	69%	36.4%	-1%	92% (active)	-0.7%	-1%	70% (active)	-1.15%
Clc1c(Cl)c(Cl)c(SC2C3CC4C(C3)C42)c(Cl)c1Cl (configuration not stated)	31%	98% (active)	98.3% (active)	23%	99% (active)	98.8% (active)	27%	97% (active)	98.8% (active)	12%	97% (active)	97.9% (active)	7%	91% (active)	98% (active)	21%	97% (active)	98.4% (active)
FC(F)(F)c1cccc(COCCN2CCN(Cc3cccc(C(F)(F)F)c3)CC2)c1	36%	98% (active)	97.7% (active)	26%	98% (active)	99.1% (active)	46%	99% (active)	99.1% (active)	33%	99% (active)	96.5% (active)	29%	98% (active)	98.2% (active)	21%	98% (active)	99% (active)
c1ccc2c(c1)CC1c3[nH]c4ccccc4c3CCN21 (configuration not stated)	-6%	-5%	88.3% (active)	9%	6%	76.9% (active)	-8%	-10%	82.8% (active)	22%	31%	88.2% (active)	6%	23%	77.7% (active)	7%	3%	74% (active)
O=C(NCc1ccccc1)N1CCN(c2ccccc2)C1=O	-3%	3%	47%	-3%	-5%	2.65%	-3%	-1%	-2.15%	-4%	13%	36.5%	4%	12%	6.95%	-4%	-4%	11.7%
O=C(OCc1ccccc1)N1N=NC2C1C1CC(OCc3ccccc3)(OCc3ccccc3)C2O1 (configuration not stated)	18%	18%	40.1%	2%	2%	-21.9%	18%	18%	-10.7%	4%	4%	13.2%	6%	6%	18%	18%	18%	-22.2%
